Test results as given in the supplement of paper PMC10981050.
“And” between values parts separate entries of the source, which are not always exact repeats. Equal values may be shown once.

Legend:
Assay in all cases: cell viability relative to vehicle control; higher = less cytotoxic
Conditions in all cases: 10 µM
K562 = tested on: K562
In short: (§1)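 Four leukaemia lines, as CRISPR-edited mutant clones and isogenic wild-type clones, were tested against Selleck bioactive, kinase and epigenetic probe libraries after removal of identity-inconsistent compounds. Cells were exposed to a single 10 µM dose for 48 h, and CellTiter-Glo luminescence was then read. Viability was calculated relative to the on-plate vehicle control.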

MARIMO = tested on: MARIMO
In short: as §1

MOLM14 = tested on: MOLM14
In short: as §1

OCI-AML2 = tested on: OCI-AML2
In short: as §1

SMILES	cell viability (K562; SRSF2 genotype: SRSF2 P95H/wt)	cell viability (K562; SRSF2 genotype: SRSF2 wt/wt) [%]	cell viability (MARIMO; SRSF2 genotype: SRSF2 P95H/wt) [%]	cell viability (MARIMO; SRSF2 genotype: SRSF2 wt/wt) [%]	cell viability (MOLM14; SRSF2 genotype: SRSF2 P95H/wt) [%]	cell viability (MOLM14; SRSF2 genotype: SRSF2 wt/wt) [%]	cell viability (OCI-AML2; SRSF2 genotype: P95H/wt) [%]	cell viability (OCI-AML2; SRSF2 genotype: wt/wt) [%]
NCCCCCN [Cadaverine]	104% and 94%	99.5	100	101	95.9	101	97.1	97.7
C=C1C2CCC3C2C(C)(C)CCCC13C (single isomer, unassigned; (+)) [(+)-Longifolene]	105% and 104%	110	96.6	107	103	106	103	115
Oc1nc(-c2ccc(C(F)(F)F)cc2)nc2c1CSCC2	105% and 99.2%	105	104	105	94	95.5	94.6	96.7
CC1=CCC2C(C1)C2(C)C (stereo not given) [3-Carene]	104% and 96%	106	101	103	100	106	101	112
NC(=S)c1ccncc1 [Thioisonicotinamide]	107% and 101%	98.9	96.9	105	103	105	99.4	110
NC(=O)c1cnc(NCCc2ccc(O)c(Cl)c2)nc1NCc1ccccc1	34.2% and 38.5%	33.3	8.49	5.28	5.95	1.62	8.8	13.2
C[C@@H]1COCCN1c1cc(-c2ccnn2C)c2ccnc(-c3ccn[nH]3)c2n1	8.97% and 14.2%	10.6	17.3	26.6	19.1	9.25	15	17.1
CCCCCC1C(=O)CCC1CC(=O)OCCC (stereo not given) [Prohydrojasmon]	100% and 102%	109	98.6	98.6	95.8	106	110	118
CCOC(C)OCCc1ccccc1 (stereo not given) [Efetaal]	105% and 100%	108	97.8	99.3	107	107	104	98.9
C#C[C@]1(O)CC[C@H]2[C@@H]3CCc4cc(O)ccc4[C@H]3CC[C@@]21C [Ethinyl Estradiol]	71.9% and 69.8%	65	70.1	70	82.4	98.8	79.3	79.7
